Most compounds without a hit are left out; they make up all but 6.1% or so of the library.
GBA activity: modulators of human glucocerebrosidase; purified enzyme, resorufin glucoside fluorescence (screen aimed at inhibitors), 20 min; P04062; Potency, µM; 1.1% of 48,000 active; AID 360; in the data active = potency below about 15 µM; inconclusive = mostly about 16 µM to 33 µM;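 also: the screen sought inhibitors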
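Wild-type enzyme at 0.2 nM final in 50mM citric acid/KH2PO4, 10mM sodium taurocholate, 0.01% tween-20, pH 5.9, with resorufin beta-D-glucopyranoside at 30 uM final. Compounds titrated, 20 min at RT, red fluorescence read; AC50 from titration.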
TSHR agonist: activates the human thyroid stimulating hormone receptor. AID 926. P16473. 0.48% of 73,000 active. HEK293-CNG-TSHR cells (CNG channel as cAMP sensor), membrane potential dye, cAMP. Potency, µM (titrated, usually from 57.1 µM), for inactives: top-dose activation, hits mostly activators; active = well fitted activation curve with a large enough effect in the main read-out, with a control signal flat, not every such curve was filed as active; inconclusive = small, poorly fitted or top-dose-only effect, or a change in a side signal; inactive = no such curve, though single readings can be large or run the other way; % of control where 0% means no effect;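 also: the control signal comes from parental cells without the receptor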
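HEK 293 cells stably expressing TSHR and a cAMP-gated CNG channel; parental CNG-only cells as counterscreen. Cells preloaded 60 min with membrane potential dye plus 100 uM RO 20-1724, then compound 30 min; fluorescence read at 590 nm.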
Bst PK mod: modulators of Bacillus stearothermophilus pyruvate kinase | purified pyruvate kinase, luminescence ATP production; ribose 5-phosphate activator present at AC10 | Potency, µM | 1.2% of 51,000 active | AID 361; in the data active = potency below about 11 µM; inconclusive = mostly about 12 µM to 25 µM;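 the screen sought inhibitors and activators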;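 also: scaled between full activation by ribose 5 phosphate and full inhibition by luteolin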
ERK AVP inh: inhibitors of vasopressin-stimulated ERK signaling pathway. HEK293-V1b, vasopressin-stimulated pERK AlphaScreen. Potency, µM (highest dose often 57.5 µM), for the others: at the highest dose activity, negative = inhibition, hits mostly inhibitors. 0.99% of 72,000 active. AID 995; also: % is scaled to controls: 0 for no effect and ±100 for the full control effect; nearly all actives have a fitted effect of over 55% in size
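V1b-HEK293 cells; cpd 30 min 37C; 25 nM vasopressin 5 min; lyse 10 min; AlphaScreen beads 5 hr RT. Normalized to DMSO basal and 25 nM vasopressin; AC50 by Hill fit.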
HEK293 cAMP cs: raises cAMP in parental HEK293 cells, TSHR agonist counter-screen; parental HEK293 CNG cAMP sensor, membrane potential fluorescence; Potency, µM (highest dose often 57.1 µM), without a hit: top-dose activation, most hits filed as activators; 2.5% of 73,000 active; AID 938; also: % of control where 0% means no effect; nearly all actives have a fitted effect of over 55% in size
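Counterscreen for endogenous-receptor signalling: CNG-channel HEK 293 cells report cAMP rise by membrane depolarization. After 60 min dye equilibration with 100 uM RO 20-1724, compounds incubated 30 min before bottom-read fluorescence at 590 nm.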
Luciferase inh: blocks Photinus pyralis firefly luciferase activity | 2.2% of 72,000 active | P08659 | Potency, µM (doses to about 57.1 µM), for the others: top-dose activity change, negative = inhibition, hits mostly inhibitors | AID 411 | purified firefly luciferase, luminescence, 8 min; also: % is scaled to controls: 0 for no effect and ±100 for the full control effect; nearly all actives have a fitted effect of over 40% in size
Target sequence (P08659 whole entry, looked up): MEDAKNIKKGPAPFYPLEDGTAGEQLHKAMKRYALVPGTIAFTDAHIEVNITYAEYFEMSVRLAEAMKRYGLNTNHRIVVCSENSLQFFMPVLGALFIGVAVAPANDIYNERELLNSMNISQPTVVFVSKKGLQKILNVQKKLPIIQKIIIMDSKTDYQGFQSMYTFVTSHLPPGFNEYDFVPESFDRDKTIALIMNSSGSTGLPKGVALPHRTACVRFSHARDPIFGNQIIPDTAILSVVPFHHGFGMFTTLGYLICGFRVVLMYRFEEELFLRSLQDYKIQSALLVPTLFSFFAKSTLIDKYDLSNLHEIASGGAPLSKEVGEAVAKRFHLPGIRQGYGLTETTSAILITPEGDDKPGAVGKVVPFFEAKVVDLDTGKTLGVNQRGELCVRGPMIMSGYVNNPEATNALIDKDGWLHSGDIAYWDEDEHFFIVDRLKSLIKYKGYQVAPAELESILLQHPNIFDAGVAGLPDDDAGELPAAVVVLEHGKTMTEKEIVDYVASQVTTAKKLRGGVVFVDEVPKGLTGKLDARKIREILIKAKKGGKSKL
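Compounds were tested as concentration series (qHTS) against purified P. pyralis luciferase with luciferin and 10 uM ATP in 50 mM imidazole pH 7.2, 50 mM KCl, 7 mM MgCl2, 0.01% Tween 20, 0.05% BSA. Luminescence was read after 8 min at ambient temperature.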
Active calls of the source: *; i = inactive; ? = inconclusive; / = no result shown; ! = not confirmed by another sample; [ ] = dose if it differs, or a comment. Unless noted, calls follow the shape of the dose curve; as a rule, active = well fitted curve in the direction sought with a large enough effect; inconclusive = small, poorly fitted or top-dose-only effect, or another doubt; inactive = no such curve, though single readings can be large; an effect the other way counts as inactive or inconclusive. Potency is read from the fitted curve at half-maximal effect.

SMILES	GBA activity	TSHR agonist	Bst PK mod	ERK AVP inh	HEK293 cAMP cs	Luciferase inh
COc1cccc(OC)c1-c1nn2c(-c3ccccc3Cl)nnc2s1	/	/	7.3*	/	/	-1%[25.5 µM]
COC(=O)[C@@]1(Cc2ccccc2)[C@H]2c3cc(C(=O)N4CCCC4)n(CCSCCO)c3C[C@H]2CN1C(=O)c1ccccc1	/	?	/	-14%	?	/
Cc1nc2cc(-c3cccc(Cl)c3)nn2c(N2CCN(C(=O)c3ccco3)CC2)c1C	>77	8%	>57	6%	10%	-17%
Cc1ccc(C(=O)OCC(=O)c2ccc(Cl)s2)s1	>77	16%	i	-1%	18%	16µM*
COC(=O)c1ccc(Oc2cc(C)nc(-n3nc(C)cc3C)n2)cc1	>77	?	/	?	16µM*	2%
c1ccc(COc2ccc(OCCCn3cncn3)cc2)cc1	>77	6%	/	-23%	-4%	20µM*
C(=N\n1cnnc1)/c1cccc2ccccc12	14*	/	>57	-4%	5%	0%
CC(=O)O[C@H]1C(=O)[C@]2(C)[C@H]([C@H](OC(=O)c3ccccc3)[C@@]3(O)C[C@H](OC(=O)[C@@H](O)[C@@H](NC(=O)c4ccccc4)c4ccccc4)C(C)=C1C3(C)C)[C@]1(OC(C)=O)CO[C@@H]1C[C@@H]2O	/	0%	/	/	1%	-2%[11.4 µM]
c1ccc2c(c1)Cc1cc(CN3CCOCC3)ccc1-2	/	/	/	?	28%	13µM*
COc1ccc(-c2nnc3sc(COc4ccccc4)nn23)cc1	/	/	>11	/	/	0%[25.5 µM]
CC(C)c1nc2oc3c(NCc4ccccn4)ncnc3c2c2c1COC(C)(C)C2	>77	-1%	>57	-17%	1%	1%
CC1CCc2sc3c(c2C1)c1ncnn1c(=O)n3CC(=O)c1ccc(Br)cc1 (stereo not given)	>77	?	>57	0%	16µM*	1%
CS(=O)(=O)c1cccc(C(=O)NCc2ccccc2)c1	>77	0%	>57	29%	-2%	1%
Cc1sc2nc(SCC(=O)NCc3ccco3)n(-c3ccccc3)c(=O)c2c1C	>77	/	>57	-8%	-7%	1%
COc1ccccc1NC(=O)Cn1nnc(-c2ccccc2NC(=O)c2ccco2)n1	>77	7%	>57	-14%	9%	-1%
FB(F)F	/	-1%	/	8%	-7%	/
CN1CCN(S(=O)(=O)c2ccc(N(C)Cc3cccs3)nc2)CC1	4.5*	-1%	>57	1%	-1%	2%
O=C(O)CCCSc1ccccc1	/	0%[11.4 µM]	/	20%[11.5 µM]	4%[11.4 µM]	2%[11.4 µM]
Fc1ccc(CNc2nc(-c3ccco3)cc(C(F)(F)F)n2)cc1	>77	?	>57	11%	?	-3%
CC(C)c1cc(C(F)(F)F)n2nc(C(=O)Nc3ccc4c(c3)OCO4)cc2n1	>77	24%	/	-3%	20%	20µM*
COc1ccc(C(=O)/C=C/Nc2cc(C)on2)cc1	/	12%	/	-4%	15%	3.2µM*
CCCOc1c(OC)cccc1C1CC(=O)Nc2cc3c(cc21)OCO3 (stereo not given)	>77	?	>57	-8%	?	1%
CO[C@@H]1COC(=O)C/C=C\[C@H](C)[C@H](OC)COC(=O)[C@H]2CCCN2C(=O)C/C=C\[C@H]1C	/	-3%[11.4 µM]	/	2%[11.5 µM]	-4%[11.4 µM]	-2%[11.4 µM]
CSc1ncnc2c1ncn2CC(=O)[C@H]1CC[C@H]2[C@H]3CCC4=CC(=O)CC[C@@]4(C)[C@@H]3CC[C@@]12C	/	10%[11.4 µM]	/	4µM*	1%[11.4 µM]	0%[11.4 µM]
Cc1c(C(=O)Nc2ccccc2)sc2nc(-c3ccccc3)cn12	?	?	i	5%	32µM*	-20%
SMILES	GBA activity	TSHR agonist	Bst PK mod	ERK AVP inh	HEK293 cAMP cs	Luciferase inh
CC(C)(C)n1nnnc1C(c1ccccc1F)N(Cc1ccco1)CC1CCCO1 (stereo not given)	>77	?	>57	6%	13µM*	0%
Cc1ccc(-c2cccc(NC(=O)C3C(C(=O)O)[C@@H]4C=C[C@H]3C4)c2)o1 (stereo not given in full)	>77	-1%	5.7*	-13%	-8%	-6%
CC(=O)c1cccc(NC(=O)c2cc3ccccn3n2)c1	/	3%	/	-18%	5%	3.2µM*
[Cu].[O-]/N=C1/C(=[OH+])Nc2ccccc21.[O-]Nc1c(O)[nH]c2ccccc12	/	-3%[11.4 µM]	/	7%[11.5 µM]	-1%[11.4 µM]	-1%[11.4 µM]
Cc1cc(C(=O)Cn2nnc3ccccc3c2=O)c(C)n1Cc1cccs1	>77	?	5.7*	2%	?	6.3µM*
COc1ccc(OC)c(-n2c(SCC(C)=O)nnc2-c2cccc(S(=O)(=O)N(C)C)c2)c1	>77	?	>57	?	?	3%
COC(=O)c1ccc(CSc2nc(N)cc(N)n2)cc1	>77	19%	>57	-18%	13%	-20%
Cc1cccc(/C=C\c2ccccc2)n1	/	?	/	14%	?	7.9µM*
O=C(CSc1nc2cccnc2n1Cc1ccccc1)NCc1ccco1	>77	?	>57	?	6.3µM*	0%
CC(=O)OC1CC2C(C)(C)C(O)CCC2(C)C2CC[C@]3(C)C(=CC(=O)OC3c3ccoc3)C12C (stereo not given in full)	/	/	/	19%	/	/
Oc1ccccc1-c1cc(-c2ccc3c(c2)OCCO3)n[nH]1	>77	0%	1.9*	-7%	0%	3.2µM*
CN(C)S(=O)(=O)c1cccc(C(=O)NCCc2ccccc2)c1	>77	-4%	i	-1%	0%	13µM*
COc1cc2c(cc1O)CC[C@@H]1[C@@H]2CC[C@@]2(C)[C@H](O)CC[C@H]12	/	?	/	3%	?	-6%
O=C(Nc1cccc(-c2cn3cccnc3n2)c1)c1ccc(Br)o1	6.6*	15%	>57	-8%	28%	-4%
CCN1C(C)=C(C(=O)OC)C(c2ccccc2)N2C(=O)[C@](O)(C(=O)OC)C(c3ccccc3)C(C(=O)c3ccccc3)=C12 (stereo not given in full)	/	?	/	-4%[11.5 µM]	4µM*	/
Cc1ccc(S(=O)(=O)c2c(C)nn(C(C)(C)C)c2OC(=O)c2ccco2)cc1	/	10%	>57	33%	4%	0%
Cc1onc(-c2ccccc2Cl)c1C(=O)Nc1cccc2cccnc12	/	?	/	9%	?	0%
CN1CCN(CC(C)(C)NS(=O)(=O)c2ccc(Cl)cc2)CC1	14*	6%	>57	6%	11%	2%
Oc1oc(-c2ccco2)nc1C=Nc1ccccc1	>77	-10%	i	-7%	-5%	16µM*
CCc1nc(N(CC)CC)c2oc3ccccc3c2n1	>77	?	>57	18%	16µM*	-2%
CCOc1ccccc1CN1C(=O)NC(C)(c2ccccc2)C1=O (stereo not given)	>77	/	>57	-3%	23%	2%
CCN1C(=O)CC(n2c(C)nc3ccccc32)C1=O (stereo not given)	>77	-1%	>57	-14%	4%	2%
COc1ccc2nc(SCC(N)=O)[nH]c2c1	>77	-5%	>57	-9%	14%	0%
COc1ccc(Oc2ncc3nc(-c4cccc(C#N)c4)c(=O)n(Cc4cccc(OC)c4)c3n2)cc1	/	?	/	-7%	25µM*	0%[11.4 µM]
CCn1c2ccccc2c2cc(Nc3cc(C)nc4ncnn34)ccc21	/	/	/	25µM*	13%	-7%
Oc1oc(-c2ccco2)nc1C=Nc1cccc(Cl)c1	/	/	i	/	/	-6%[25.5 µM]

Screening results: PubChem, National Center for Advancing Translational Sciences (NCATS)
